Results as given in PubChem BioAssay (NCI).
Compounds without any hit were thinned out: in the full panel of roughly 79,000, 15% have a hit. Unmarked numbers belong to inactive results. Activity calls are given as the source filed them. No stated cut-off is given here; in the data, active means growth inhibition above about 70%; inactive means the rest.

Key:
[1] = NCI Yeast Anticancer Drug Screen. Data for the rad50 strain (AID 155);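 further: 0% = growth of vehicle-only cultures of the same strain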; conditions: S. cerevisiae rad50 strain growth inhibition, stronger effect = higher value
Procedure, shortened: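 Vehicle-treated cultures provide the reference for the growth inhibition reported for compound-exposed, repair-deficient yeast.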

[2] = NCI Yeast Anticancer Drug Screen. Data for the mec2-1 strain (AID 157); conditions: S. cerevisiae mec2-1 strain, stronger effect = higher value
Procedure, shortened: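 Using mec2-1 yeast: add compound, measure growth, express inhibition versus vehicle-treated cultures.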

[3] = NCI Yeast Anticancer Drug Screen. Data for the sgs1 mgt1 strain (AID 161);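 further: 0% = growth of cultures given vehicle only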; conditions: S. cerevisiae sgs1 mgt1 strain, stronger effect = higher value
Procedure, shortened: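 Yeast cells carrying a defined DNA-repair defect were exposed to test compounds. Growth inhibition was measured relative to vehicle-treated controls.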

[4] = NCI Yeast Anticancer Drug Screen. Data for the cln2 rad14 strain (AID 165);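 further: 0% = growth equal to vehicle treated cultures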; conditions: S. cerevisiae cln2 rad14 strain, stronger effect = higher value
Procedure, shortened: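 Yeast strain cln2 rad14, bearing defects in cell cycle control and DNA repair, serves as the test system; values reflect growth inhibition compared with vehicle.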

[5] = NCI Yeast Anticancer Drug Screen. Data for the bub3 strain (AID 167); conditions: S. cerevisiae bub3 mutant strain, stronger effect = higher value
Procedure, shortened: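 Mutant yeast screening strain plus compound; vehicle-treated cultures serve as the 0% inhibition reference.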

[6] = NCI Yeast Anticancer Drug Screen. Data for the mlh1 rad18 strain (AID 175); conditions: S. cerevisiae mlh1 rad18 strain growth inhibition, stronger effect = higher value
Procedure, shortened: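 Steps: expose repair-defective yeast to compound; measure growth; express inhibition against vehicle-treated controls.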

[7] = at 5.0 µM (retest, dose inferred, filed as 0.5)
[8] = at 50.0 µM (retest, dose inferred, filed as 5.0)

| SMILES | growth inhibition [1, 7] | growth inhibition [1, 8] | growth inhibition ([1]; at 50.0 µM) | growth inhibition [2, 7] | growth inhibition [2, 8] | growth inhibition ([2]; at 50.0 µM) | growth inhibition [3, 7] | growth inhibition [3, 8] | growth inhibition ([3]; at 50.0 µM) | growth inhibition [4, 7] | growth inhibition [4, 8] | growth inhibition ([4]; at 50.0 µM) | growth inhibition [5, 7] | growth inhibition [5, 8] | growth inhibition ([5]; at 50.0 µM) | growth inhibition [6, 7] | growth inhibition [6, 8] | growth inhibition ([6]; at 50.0 µM) |
| --- | --- | --- | --- | --- | --- | --- | --- | --- | --- | --- | --- | --- | --- | --- | --- | --- | --- | --- |
| CC(C)NCC=C=Nc1ccccc1 | -11% | -32% | 45.8% | -30% | -25% | 9.45% | -8% | -21% | 43.4% | -2% | -28% | 40.5% | -26% | -82% | -5.5% | -9% | -29% | 24.2% |
| NC1NCCC(=O)N1CCc1c[nH]c2ccccc12 (configuration not stated) | -18% | 99% (active) | 65.9% | 7% | 100% (active) | 54.9% | -22% | 99% (active) | 54.4% | 31% | 99% (active) | 22.3% | -26% | 100% (active) | 74.5% (active) | -12% | 100% (active) | 53.6% |
| Cc1cccc(C)c1NC(=O)/C(Cl)=C(/Cl)C(=O)O | 66% | 98% (active) | 91.2% (active) | 67% | 99% (active) | 86.2% (active) | 82% (active) | 98% (active) | 88% (active) | 47% | 81% (active) | 82.8% (active) | 85% (active) | 99% (active) | 90% (active) | 63% | 99% (active) | 93.8% (active) |
| COC(=O)Oc1nn(C(=O)OC)c(=O)c2ccccc12 | -18% | 87% (active) | 90.9% (active) | -3% | 45% | 24.2% | -17% | 43% | 44.4% | 7% | 66% | 99.6% (active) | 5% | 58% | 99.5% (active) | -12% | 54% | 86.5% (active) |
